Experimental data: PubChem BioAssay AID1621 (Southern Research Specialized Biocontainment Screening …, 2009)
The whole screen tested about 290,000 compounds, of which about 60 (0.02%) were called active. Inconclusive results (about 1%) are left out. The list is a sample of the results. Results with a measured potency or affinity are listed apart. Unmarked numbers belong to inactive results. How the calls were made is not given here.

experiment: inhibition of WNV-induced cytopathic effect – cell-based, CPE readout (AID 1621); details: West Nile virus-infected cells, at 10 µM, active compounds read high

SMILES	CPE inhibition
O=C(CCn1c(=S)[nH]c2ccccc2c1=O)N1CCCCC1	0%
O=C(N/N=C\c1ccc(S(=O)(=O)O)o1)c1ccc2c(c1)OCO2	-0.67%
O=C(NCCN1CCOCC1)c1ccc(/C=C2\Sc3ccccc3N(Cc3ccccc3F)C2=O)cc1	2.03%
CCN1CCN(CCNC(=O)c2ccc(/C=C3/Sc4ccccc4N(Cc4ccccc4C)C3=O)cc2)CC1	-0.85%
CC(NS(=O)(=O)c1ccc(Cl)cc1)C(c1cccs1)N1CCN(C)CC1 (stereo not given)	-0.37%
CCCCOc1cccc(C(=O)Nc2ccc(S(=O)(=O)Nc3nnc(CC)s3)cc2)c1	-0.64%
COc1ccc(N=C2CC(C)(C)CC(=O)/C2=C(/O)c2ccccc2)cc1	-0.15%
COC(=O)c1scc(C)c1NC(=O)Nc1ccccc1	1.33%
O=C(NC1CCCC1)C(c1cccs1)N(CC1CCCO1)C(=O)Cc1cccs1 (stereo not given)	-0.52%
Cc1cc(C)c(S(=O)(=O)n2c([N+](=O)[O-])cnc2C)c(C)c1	1.59%
CN1CCN(C(=O)c2ccccc2NC(=O)c2sc3ccccc3c2Cl)CC1	-1.33%
CN1CCN(c2ccccc2NC(=O)c2sc3ccccc3c2Cl)CC1	-0.79%
O=C(O)C1CCCN1C(=O)Nc1ccc(F)cc1 (stereo not given)	-0.08%
CCN1CCN(CCNC(=O)c2ccc3nc(-c4cccc(C)c4)c(-c4cccc(C)c4)nc3c2)CC1	-1.29%
COc1ccc(-c2nc3ccc(C(=O)NCCCN4CCOCC4)cc3nc2-c2ccc(OC)cc2)cc1	0.5%
c1ccc(OCCCCn2cnc3ccccc32)cc1	-0.39%
O=C(c1ccco1)c1cn[nH]c1-c1ccc(Cl)cc1O	0.03%
CC(=O)NCC(=O)NC(C(=O)Nc1ccc2c(c1)OCCO2)c1ccc(C)cc1 (stereo not given)	-0.73%
CN(C)S(=O)(=O)c1cccc(NC(=O)c2cncc(Br)c2)c1	0.06%
Cc1ccc(S(=O)(=O)N(C)C)cc1NC(=O)c1ccncc1	0.43%
C/C=C/c1ccc(OCCCNC(C)CC)c(OC)c1 (stereo not given)	-0.34%
CC(/C=C/c1ccco1)=N\NC(=O)CNc1cccc(C)c1	-0.57%
CCCCOP(=O)(c1ccc(N(C)C)cc1)C(O)c1ccc(OC)cc1 (stereo not given)	-0.79%
Cc1ccccc1NC1=CC(=O)CC(C)(C)C1	-0.82%
COc1cc(CNC(C)(C)CO)cc(Br)c1OCc1ccc(Cl)cc1Cl	15.4%

SMILES	CPE inhibition
COc1cc(CNC(C)(C)CO)cc(Br)c1OCc1ccccc1	-0.18%
CC1C(O)=C(c2nc3ccccc3[nH]2)C(=N)N1c1ccccc1 (stereo not given)	1.12%
CC(O)CNc1ccc(-c2n[nH]c(=O)c3ccccc23)cc1[N+](=O)[O-] (stereo not given)	-1.06%
CCCn1c(SCC(=O)N(CC)CC)nnc1-c1ccncc1	-0.86%
CC1CCN(CCCNC(=O)c2cc3c(Cl)nc4ccccc4c3s2)CC1	3.15%
O=C(NCCCN1CCCC1)c1cc2c(Cl)nc3ccccc3c2s1	0.85%
CNC(=O)OC(C)CNS(=O)(=O)c1ccc(C)cc1 (stereo not given)	-0.03%
CCc1c(C(=O)Nc2ncn(Cc3cccc(C)c3)n2)csc1C	-0.2%
COc1ccccc1C(=O)NCCC(=O)NCCc1ccccc1	0.26%
Cc1cc(C)cc(NC(=O)[C@H](Cc2c[nH]c3ccccc23)NC(=O)[C@@H]2Cc3ccccc3CN2)c1	-1.23%
Cc1ccc(NC(=O)[C@H](Cc2ccccc2)NC(=O)[C@@H]2Cc3ccccc3CN2)c(C)c1	-0.41%
CCOC(=O)c1ccc(NC(=S)N(CCCN2CCN(CC)CC2)Cc2ccco2)cc1	-0.57%
COc1cc2c(cc1OC)-c1cc(Nc3ccc(C(=O)O)cc3)nc(=O)n1CC2	-0.34%
CC(C(=O)Nc1cccc(S(=O)(=O)N2CCOCC2)c1)N1CCN(c2ccc(F)cc2)CC1 (stereo not given)	-1.17%
CCOCC(=O)Nc1cccc(SC)c1	0.36%
CCN(CCN1CCCC1)C(=O)c1cc(COc2ccccc2SC)on1	-1.45%
O=C(COc1ccc(Cl)cc1)NC1=NN(c2ccccc2)C(=O)C1	-0.49%
Nc1nc(NCCO)nc(NC2CCCCC2)c1[N+](=O)[O-]	1.53%
CN(C)CCCNc1nc(N)c([N+](=O)[O-])c(NC2CCCCC2)n1	1.01%
CC(C)OC(=O)CC(=O)CSc1nc(-c2ccc(F)cc2)cc(-c2ccccc2)c1C#N	-0.46%
O=S(=O)(CCSc1ccc(C(F)(F)F)cn1)c1ccc(Cl)cc1	-0.47%
CCCN(CCC)CCCNC(=S)Nc1ccc2nc(N3CCN(CC)CC3)cc(C)c2c1	3.38%
CCCN(CCC)CCCNC(=S)Nc1ccc2nc(N3CCN(C)CC3)cc(C)c2c1	0.29%
CCC(C)NC(=O)C1CCCN(S(=O)(=O)c2ccc(-n3cnnn3)cc2)C1 (stereo not given)	0.81%
Cc1ccc(S(=O)(=O)NNC(=O)Nc2cccc(F)c2)c(C)c1	0.14%
